Records with an inconclusive call do not appear. Active and inactive are the calls of the source. Rule for the calls: active = hit-call score of the fitted dose curve at least 0.9, where 1 is the maximum; inconclusive = response in the unintended direction; inactive = score below 0.9.
Experiments:
[1] = target: Peroxisome proliferator-activated receptor gamma (Homo sapiens) (UniProt P37231); experiment: OT_PPARg_PPARgSRC1_0480: Odyssey Thera (OT) 8-hour Protein-Complementation Assay for Peroxisome Proliferator-activated Receptor Gamma / SRC-1 Co-activator (AID 2283387)
Procedure, shortened: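 Read-out: 488 nm N/C fluorescence ratio from complemented Venus YFP fragments, ≥350 cells per image, gain-of-signal fitted against DMSO baseline. Fusions of PPARg/SRC-1 with IFP1/IFP2 expressed transiently in HEK293T; compounds applied 8 h.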

[2] = target: Peroxisome proliferator-activated receptor gamma (Homo sapiens) (UniProt P37231); experiment: OT_PPARg_PPARgSRC1_1440: Odyssey Thera (OT) 24-hour Protein-Complementation Assay for Peroxisome Proliferator-activated Receptor Gamma/ SRC-1 Co-activator (AID 2283388)
Procedure, shortened: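 HEK293T transiently transfected with PPARg/SRC-1 split-Venus YFP fusions 48 h before dosing, then treated 24 h at 37C. Fixed cells imaged; nuclear/cytoplasmic 488 nm fluorescence ratio, gain of signal versus DMSO.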

Chain of Peroxisome proliferator-activated receptor gamma (Homo sapiens) (P37231 whole entry, looked up, the tested form may be a part): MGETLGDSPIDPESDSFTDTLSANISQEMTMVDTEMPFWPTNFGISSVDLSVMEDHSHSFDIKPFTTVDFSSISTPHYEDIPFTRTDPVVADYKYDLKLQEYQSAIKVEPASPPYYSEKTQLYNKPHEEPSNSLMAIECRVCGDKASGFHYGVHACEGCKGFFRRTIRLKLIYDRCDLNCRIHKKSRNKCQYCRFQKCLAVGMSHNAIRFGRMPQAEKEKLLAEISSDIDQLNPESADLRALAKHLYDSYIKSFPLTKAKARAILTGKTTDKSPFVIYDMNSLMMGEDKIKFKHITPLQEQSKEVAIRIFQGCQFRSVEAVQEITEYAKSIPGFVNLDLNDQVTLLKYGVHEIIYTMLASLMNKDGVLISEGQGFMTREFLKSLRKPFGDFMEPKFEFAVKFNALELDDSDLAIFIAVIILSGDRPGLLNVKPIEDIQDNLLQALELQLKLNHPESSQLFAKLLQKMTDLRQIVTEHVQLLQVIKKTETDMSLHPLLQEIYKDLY

| Structure (SMILES) | outcome [1] | outcome [2] |
| --- | --- | --- |
| ClC1=C(Cl)[C@]2(Cl)[C@H]3[C@H]([C@@H]4C=C[C@H]3C4)[C@@]1(Cl)C2(Cl)Cl | inactive | inactive |
| CC(C)COC(=O)c1ccccc1C(=O)OCC(C)C | inactive | inactive |
| O=C1CCCO1 | inactive | inactive |
| CCN(CC)N=O | inactive | inactive |
| CC(O)CCO (configuration not stated) | inactive | inactive |
| Oc1ccccc1Cl | inactive | inactive |
| N#CC(Br)Br | inactive | inactive |
| CN(C)C(=O)Nc1ccc(Cl)cc1 | inactive | inactive |
| [O-][Cl+]O | inactive | inactive |
| ClC1=C(Cl)C2(Cl)C3C(Cl)C=CC3C1(Cl)C2(Cl)Cl (configuration not stated) | inactive | inactive |
| Cc1ccc(N)cc1 | inactive | inactive |
| CCNS(=O)(=O)C(F)(F)C(F)(F)C(F)(F)C(F)(F)C(F)(F)C(F)(F)C(F)(F)C(F)(F)F | inactive | inactive |
| Cc1ccc([N+](=O)[O-])cc1 | inactive | inactive |
| COc1cc(C=O)cc2c1[C@H](COC(N)=O)[C@]1(OC(C)=O)ON2C[C@H]2[C@@H]1N2C(C)=O | inactive | inactive |
| C[N+](C)(C)CC1CO1 (configuration not stated) | inactive | inactive |
| Clc1ccc(C(c2ccc(Cl)cc2)C(Cl)Cl)cc1 | inactive | inactive |
| CCCCOC(=O)c1ccccc1C(=O)OCc1ccccc1 | inactive | inactive |
| C1=Cc2cccc3cccc1c23 | inactive | inactive |
| Clc1ccc(Cl)c(Cl)c1 | inactive | inactive |
| CCCCC(CC)COC(=O)c1ccc(C(=O)OCC(CC)CCCC)c(C(=O)OCC(CC)CCCC)c1 (configuration not stated) | inactive | inactive |
| CN(C)[C@@H]1C(=O)C(C(N)=O)=C(O)[C@@]2(O)C(=O)C3=C(O)c4c(O)cccc4[C@@](C)(O)[C@H]3C[C@@H]12 | inactive | inactive |
